Hits are enriched below; roughly 6.8% of the tested compounds scored in any of these assays.
C diff growth – C. difficile growth inhibitors, primary screen, HTS; growth activity, negative = inhibition, % at 16 µg/mL (by protocol); AID 1259249, 2017; 86,000 compounds, 0.25% hits; Clostridium difficile clinical isolate growth, OD600, 24 h; active compounds read low;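 active = mean growth activity at or below -80% and every replicate also at or below -80%; inconclusive = mean at or below -80% but some replicate above -80%; inactive = mean growth activity above -80%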;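 also: 0% = DMSO wells and -100% = levofloxacin 16 µg/mL wells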
Pf Dd2 growth – P. falciparum Dd2 growth inhibitors, primary screen, SYBR Green fluorescence, single dose replicates | 72 h; active compounds read low | activity change, % at 10 µM | 94,000 compounds, 2.3% hits; in the data active = activity change below about -80%; inconclusive = no clear call, values can overlap the other calls
T cruzi growth – T. cruzi intracellular proliferation inhibitors, primary screen, cell-based, beta-gal Tulahuen parasites, NIH3T3 host, luminescence. T. cruzi beta-gal in NIH3T3, GalScreen luminescence, 90 h. inhibition, % at 8.34 µM. 77,000 compounds, 5.9% hits. AID 624255, 2012;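 active = mean inhibition above about 93%, with at least 55% of replicates each passing it, limit read from the data, passing the limit was not always enough; inconclusive = only one of those two conditions holds; inactive = neither condition holds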
Starred values were filed as active, the others as inactive; ? = inconclusive; . = no result given; ! = a repeat was not active.

SMILES	C diff growth	Pf Dd2 growth	T cruzi growth
Cc1ccccc1S(=O)(=O)N1CCCCN2[C@H](CO)[C@@H](c3ccc(C#CCN(C)C)cc3)[C@@H]2C1	-12	-17	30
O=C(C[C@H]1CC[C@H]2[C@@H](COC[C@H](O)CN2Cc2ccc(Oc3ccccc3)cc2)O1)N1CCOCC1	.	-25	3
C[C@@H]1CN([C@H](C)CO)C(=O)c2cccc(NC(=O)CCCCCC(=O)Nc3ccccc3N)c2O[C@@H]1CN(C)C	1	-42	.
CN1C(=O)c2cc(NC(=O)C3CC3)ccc2OC[C@H]2O[C@@H](CC(=O)NCc3ccccc3F)CC[C@@H]21	-3	-12	.
O=C(c1ccccc1)N1CC(=O)N2[C@H](CO)[C@H](c3ccc(C#CCC4CCCC4)cc3)[C@@H]2C1	22	-52	.
Cc1noc(C)c1NC(=O)Nc1ccc2c(c1)C(=O)N([C@H](C)CO)C[C@@H](C)[C@H](CN(C)C(=O)Nc1ccc(C(F)(F)F)cc1)OCCCC[C@H](C)O2	3	-84*	40
COc1ccc2c3c(n(C)c2c1)[C@@H](CO)N(C(=O)CN(C)C)CC31CN(C(=O)NC(C)C)C1	-3	-1	.
COc1ccc(C#Cc2ccc3c(c2)O[C@H](CN(C)C(=O)Nc2cccc(OC)c2)[C@@H](C)CN([C@H](C)CO)S3(=O)=O)cc1	.	-81*	68
CCC(=O)N1[C@@H]2CN(C(=O)Nc3ccccc3Cl)c3ccccc3[C@@H]2[C@@H]1CO	-1	10	8
COc1ccccc1CNC(=O)C[C@H]1CC[C@H]2[C@@H](COC[C@@H](O)CN2Cc2ccc3c(c2)OCO3)O1	3	4	18
COc1ccc(S(=O)(=O)N(C)C[C@@H]2OCCCC[C@@H](C)Oc3ccc(NC(=O)Nc4ccc(C(F)(F)F)cc4)cc3C(=O)N([C@H](C)CO)C[C@@H]2C)cc1	7	-84*	59
Cc1noc(C)c1S(=O)(=O)Nc1ccc2c(c1)C(=O)N([C@H](C)CO)C[C@@H](C)[C@@H](CN(C)C(=O)NC1CCCCC1)OCCCC[C@@H](C)O2	0	-84*	-55
C[C@H](CO)N1C[C@H](C)[C@@H](CN(C)Cc2ccc(Cl)c(Cl)c2)Oc2c(NC(=O)CCCCCC(=O)Nc3ccccc3N)cccc2C1=O	-13	-72	.
COc1ccc2c3c(n(C)c2c1)[C@@H](CO)N(CC1CCOCC1)CC31CCN(C(C)=O)CC1	2	-3	.
COc1cccc(S(=O)(=O)N2CCCCN3[C@@H](CO)[C@@H](c4ccc(C5=CCCCC5)cc4)[C@@H]3C2)c1	-10	-84*	73
C[C@@H]1CN([C@@H](C)CO)C(=O)c2cccc(N(C)C)c2O[C@@H]1CN(C)Cc1ccc(Cl)c(Cl)c1	11	-25	48
COc1ccc2c3c([nH]c2c1)[C@H](CO)N(Cc1cccnc1)CC31CCN(C(=O)CN(C)C)CC1	1	-86*	.
Cc1noc(C)c1NC(=O)N(C)C[C@H]1Oc2ccc(NC(=O)c3ccncc3)cc2CC(=O)N([C@H](C)CO)C[C@@H]1C	-1	0	20
C/C=C/c1cnc2c(c1)C(=O)N([C@H](C)CO)C[C@H](C)[C@H](CN(C)C(=O)c1ccc3c(c1)OCO3)O2	3	-21	-2
COc1ccc2c3c([nH]c2c1)[C@H](CO)N(Cc1ccncc1)CC31CCN(Cc2ccc(-c3ccccn3)cc2)CC1	-1	-89*	.
COc1ccc(NC(=O)N[C@H]2CC[C@H](CCn3cc(C4(O)CCCC4)nn3)O[C@H]2CO)cc1	3	8	10
COc1ccc2c3c(n(C)c2c1)[C@H](CO)N(C(=O)Nc1ccc(F)cc1)CC31CN(C(=O)c2ccc3c(c2)OCO3)C1	3	-89*	.
CCCC#Cc1ccc2c(c1)[C@@H]1[C@@H](CCN1S(=O)(=O)c1ccccc1C)[C@@H](CO)N2	37	-84*	.
CC=Cc1ccc2n(c1=O)C[C@H]1[C@H](CO)[C@@H](C(=O)N3CCN(C)CC3)N(Cc3ccccc3F)[C@@H]21 (mixture of isomers)	2	-6	10
COc1ccc2c3c(n(C)c2c1)[C@@H](CO)N(C(=O)Nc1ccc(F)cc1)CC31CN(C(=O)c2ccc3c(c2)OCO3)C1	-3	-87*	.
SMILES	C diff growth	Pf Dd2 growth	T cruzi growth
C[C@@H]1CN([C@@H](C)CO)S(=O)(=O)c2ccc(C#CC3(O)CCCC3)cc2O[C@H]1CN(C)C(=O)c1cccnc1	1	7	43
COc1ccc(CN(C)C[C@@H]2Oc3c(NC(=O)Nc4ccc(C(F)(F)F)cc4)cccc3C(=O)N([C@H](C)CO)C[C@H]2C)cc1	2	4	.
O=C(N[C@H]1CC[C@H](CC(=O)N2CCOCC2)O[C@@H]1CO)c1ccccn1	-1	-2	-6
O=C(C[C@H]1C=C[C@@H](NC(=O)Nc2ccc3c(c2)OCO3)[C@@H](CO)O1)NCc1ccc(F)cc1	-1	46	.
CN1C(=O)c2cc(NC(=O)C3CC3)ccc2OC[C@H]2O[C@H](CC(=O)NCCN3CCCC3)CC[C@H]21	-3	-1	12
Cc1ccc(S(=O)(=O)N(C)C[C@H]2OCCCC[C@H](C)Oc3ccc(NS(=O)(=O)c4ccc(F)cc4)cc3C(=O)N([C@H](C)CO)C[C@@H]2C)cc1	-2	-49	103
C[C@@H]1CN([C@H](C)CO)C(=O)c2cccc(NC(=O)c3ccc(-c4nccs4)cc3)c2O[C@H]1CN(C)Cc1ccc(C(F)(F)F)cc1	.	-91*	96
COc1ccc(C#Cc2ccc3c(c2)[C@H]2[C@H](CCN2C(=O)c2ccccn2)[C@H](CO)N3)cc1	50	-88*	.
C[C@@H]1CN([C@H](C)CO)C(=O)c2cc(-c3cccnc3)cnc2O[C@@H]1CN(C)C	-4	32	6
C[C@@H]1CCCCO[C@H](CN(C)C(=O)Nc2ccc(C(F)(F)F)cc2)[C@H](C)CN([C@H](C)CO)C(=O)c2cc(NC(=O)Nc3ccc(F)cc3)ccc2O1	5	-81*	117*
Cc1noc(C)c1S(=O)(=O)Nc1ccc2c(c1)C(=O)N([C@@H](C)CO)C[C@@H](C)[C@@H](CN(C)S(=O)(=O)c1c(C)noc1C)O2	.	-9	39
O=C([C@H]1[C@H](CO)[C@H]2Cn3c(cccc3=O)[C@H]2N1Cc1ccccc1Cl)N1CCCCC1	9	.	-28
COc1ccccc1C#Cc1ccc([C@H]2[C@@H](C#N)N(C(=O)C3CCCC3)[C@@H]2CO)cc1	-3	-87*	.
C[C@@H]1CN([C@H](C)CO)C(=O)c2ccccc2-c2ccccc2CO[C@@H]1CN(C)Cc1ccccc1	.	-16	45
CNC[C@@H]1Oc2ccc(NS(=O)(=O)c3ccccc3)cc2CC(=O)N([C@H](C)CO)C[C@H]1C	-5	10	12
COc1ccc(S(=O)(=O)Nc2ccc3c(c2)C(=O)N([C@H](C)CO)C[C@@H](C)[C@@H](CN(C)S(=O)(=O)c2ccc(C)cc2)OCCCC[C@H](C)O3)cc1	.	-81*	.
